# From PubChem BioAssay
# An excerpt weighted towards active compounds, which were near 21% of everything screened.
# Pf growth 48h – P. falciparum growth inhibition at 48 hours (one generation); AID 504832; P. falciparum luciferase growth in erythrocytes, 48 h; hit rate 5.9% among 310,000; Potency, µM (doses to about 28.7 µM), for the others: at the top dose activity change, negative = inhibition, usual class: inhibitors; note: potency is the fitted concentration of half-maximal effect; % is set by controls: 0 for no effect and ±100 for the full control effect
#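 Firefly luciferase activity from engineered P. falciparum reports growth; inhibitors lower the luminescent signal. Cultures contained 2% hematocrit erythrocytes at 0.1% final parasitemia.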
# Pf growth 96h – P. falciparum growth inhibition at 96 hour, primary screen for plastid delayed-death inhibitors; Potency, µM (doses to about 28.7 µM), without a hit: top-dose activity change, negative = inhibition, actives largely listed as inhibitors; AID 504834; hit rate 6.9% among 320,000; P. falciparum luciferase reporter growth, 96 h; note: potency is the fitted concentration of half-maximal effect; % is set by controls: 0 for no effect and ±100 for the full control effect
#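 Cell-based qHTS: luciferase-tagged P. falciparum in erythrocytes (2% hematocrit, 0.05% parasitemia final) incubated with compounds for 96 hours, 37 C, 5% CO2; luciferase detection reagent then added and luminescence measured.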
# Sm TGR block – inhibitors of Schistosoma mansoni thioredoxin glutathione reductase; Q962Y6; purified TGR, DTNB reduction, TNB absorbance 405 nm; Potency, µM (doses to about 114 µM), without a hit: at the top dose activity change, negative = inhibition, most hits filed as inhibitors; hit rate 3% among 360,000; note: potency is the fitted concentration of half-maximal effect; % is set by controls: 0 for no effect and ±100 for the full control effect; nearly all actives have a fitted effect of over 60% in size
#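 TGR 20 nM + NADPH 100 uM (dispensed conc.), cpd preinc 15 min RT; start with NADPH (500 uM addition) then DTNB (15 mM addition). Kinetic TNB absorbance, 405 nm filter. Four-parameter Hill fit across titration.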
# Cycloheximide cs – counter-screen for Shiga toxin inhibitors: cycloheximide protein synthesis inhibition | cell reporter, cycloheximide protein synthesis inhibition counterscreen | max response, % | hit rate 12% among 300,000; in the data active = max response mostly above about 13%, no sharp cut-off; inactive = mostly below about 14%; note: read at 38.3 µM for the half of the compounds with a filed dose; 0% is about no effect
# Shiga toxin inh – Shiga toxin inhibition; Vero cells, Shiga toxin protein synthesis inhibition reporter; inhibition, % at 38.7 µM; hit rate 9.2% among 290,000; AID 2315; in the data active = inhibition mostly above about 28%, no sharp cut-off; inactive = mostly below about 43%; note: 0% is about no effect
# NS1 function inh – blocks influenza NS1 protein function. hit rate 0.4% among 270,000. Potency, µM (highest dose often 46.1 µM), for the others: at the highest dose activity, positive = more growth. AID 2326; calls by dose curve; note: potency is the fitted concentration of half-maximal effect; actives are rising curves; nearly all actives have a fitted effect of over 50% in size
#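 Recovery from NS1-induced slow growth read by OD600 in budding yeast switched to galactose assay medium (pH 6.0, -URA) at 1:100 dilution. Compound 23 nl per well; the matching strain lacking NS1 serves as control.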
# Starred values were filed as active, the others as inactive; i = inactive; ? = inconclusive; . = no result shown; [ ] = another dose, or the depositor's remark. Unless noted, calls come from the whole dose curve; as a rule, active = well fitted curve in the direction sought with a large enough effect; inconclusive = small, poorly fitted or top-dose-only effect, or another doubt; inactive = no such curve, though single readings can be large; an effect the other way counts as inactive or inconclusive.
SMILES,Pf growth 48h,Pf growth 96h,Sm TGR block,Cycloheximide cs,Shiga toxin inh,NS1 function inh
CCOC(=O)N1CCN(C(=O)c2cc3c(=O)n4ccccc4nc3s2)CC1,102.3%,?,1.6%,-2.3,6.3,-10.9%
O=C(Cn1ncc2c3ccccc3n(Cc3ccccc3)c2c1=O)NCc1ccco1,?,?,?,1.2,-7.7,3.6%
CCN(CC)S(=O)(=O)c1ccc(S(=O)(=O)N(CC(=O)Nc2ccccc2)Cc2ccco2)cc1,-12.6%,27.6%,28.2µM*,-1.2,16.6,?
CCc1cccc(NS(=O)(=O)c2ccc3c(c2)NC(=O)C(C)S3)c1 (stereo not drawn),17.6%,23.5%,1.7%,-2.2,-4.5,13.7%
CC(=O)OCC(=O)Nc1ccc(SC(F)F)cc1,15.5%,3.4%,-3.4%,8.5,-6.0,0.6%
CCN(CC)S(=O)(=O)c1ccc(OCCNS(C)(=O)=O)cc1,-6.8%,10.3%,5.3%,-2.2,-12.3,.
Cc1ccc(-c2csc(NC(=O)c3ccco3)n2)cc1C,20.5%,0.586µM*,1.2%,33.8*,148.6*,-68.9%
CC(=O)c1ccc(N=Nc2ccc(N(C)C)cc2)cc1,i,173.5%,-2.1%,40.8*,97.4*,.
Cc1cc(C)c2c(N)c(C(=O)NNC(=O)c3ccccc3)sc2n1,134.5%,?,.,45.1*,93.3*,-2.3%
O=C(CSc1nc2ccccc2s1)N1c2ccccc2Sc2ccccc21,?,83.9%,-10.9%,-2.6,3.8,16.2%
COc1cccc(-n2c(SCc3c(C)noc3C)nnc2-c2cccc(S(=O)(=O)N(C)C)c2)c1,11.7µM*,?,-9.4%,-2.1,-15.9,0.0%
Cc1ccc(C(=O)N/N=C/c2c(O)ccc3ccccc23)cn1,3.7µM*,8.3%,-5.2%,-3.8,-5.5,-46.0%
O=C(Nc1cccc([N+](=O)[O-])c1)C1C2CCCCC21 (stereo not drawn),2.1%,?,-11.0%,2.6,16.3,4.4%
COc1ccc(C(=O)NCCCc2nc3ccccc3n2Cc2cc(C)ccc2C)cc1OC,11.7µM*,10.4µM*,-11.5%,-2.6,12.5,-24.0%
Cc1cc(C)c(S(=O)(=O)/N=C2/C=C(SCC(=O)O)C(=O)c3ccccc32)cc1C,11.7µM*,9.6%,3.55µM*,4.1,7.7,.
Cc1ccc(CN2CCC(CNC(=O)c3cnn(-c4ccccc4)c3C3CCN(C(=O)OC(C)(C)C)CC3)CC2)cc1,.,.,-6.2%,.,.,.
O=C(Cc1cccs1)Nc1ccc(-c2nc3ccccc3[nH]2)cc1,-17.7%,?,5.5%,36.7*,131.4*,-1.0%
N#Cc1cccc(NCC(=O)Nc2ccc3c(c2)OCCO3)c1,412.5%,i,1.3%,27.3*,63.4*,5.2%
CCOC(=O)Nc1nnc(-c2ccccc2OC)s1,56.2%,12.1%,-3.1%,21.4*,32.8*,-14.0%
Cc1ccc(C(=O)n2c(=S)nc3ccccn32)cc1,.,251.3%,0.0%,48.8*,54.0*,-3.2%
Cc1cccc(-c2noc(-c3ccccc3C(=O)NCc3ccco3)n2)c1,36.5%,34.3%,22.4µM*,74.6*,124.6,3.9%
COc1ccc(CCNC(=O)c2cn(C)c3ccc(S(=O)(=O)N4CCOCC4)cc3c2=O)cc1OC,13.1µM*,10.5%,1.3%,5.0,2.9,14.3%
Cc1ccc(Cn2c(=O)n(CCc3ccccc3)c(=O)c3c(C)c(C)sc32)cc1,.,.,4.8%,.,.,.
CN(Cc1ccccc1)c1ncnc2ccc(Br)cc12,?,59.3%,-1.5%,-2.3,-21.0,-35.5%
Cc1ccccc1NC(=S)NNC(=O)c1ccco1,28.2%,0.4%,-2.0%,31.8*,52.5*,1.5%
SMILES,Pf growth 48h,Pf growth 96h,Sm TGR block,Cycloheximide cs,Shiga toxin inh,NS1 function inh
COc1cc(/C=C2\COC/C(=C\c3cc(OC)c(OC)c(OC)c3)C2=O)cc(OC)c1OC,0.37µM*,0.828µM*,?,27.9*,43.9*,0.1%
Cc1ccc(NC(=O)CN2C(=O)C3C4C=CC(C4)C3C2=O)cc1S(=O)(=O)N(C)C (stereo not drawn),22.8%,-0.7%,1.2%,0.7,-6.2,-4.4%
O=CN1CCN(C[C@H](O)CN2CCCCC2)CC1,.,.,.,.,.,-5.6%
CC(N)C(=O)NCC(=O)NC1CSSCC(C(=O)O)NC(=O)C(CO)NC(=O)C(C(C)O)NC(=O)C(Cc2ccccc2)NC(=O)C(C(C)O)NC(=O)C(CCCCN)NC(=O)C(Cc2c[nH]c3ccccc23)NC(=O)C(Cc2ccccc2)NC(=O)C(Cc2ccccc2)NC(=O)C(CC(N)=O)NC(=O)C(CCCCN)NC1=O (stereo not drawn),1.0%,?,.,.,.,.
O=C(Nc1cccc(-c2cccc(F)c2)c1)C1CCN(Cc2ccco2)CC1,-3.4%,-7.1%,0.0%,10.0,17.8,2.1%
Cc1cc(OCC(=O)Nc2cccc(S(=O)(=O)N3CCCCC3)c2)ccc1Cl,?,?,-18.1%,.,.,.
Cc1ccc(S(=O)(=O)Nc2ccccc2CNc2cccc(C)n2)cc1,-12.8%,?,-0.9%,-0.6,24.5,9.8%
CC(=O)c1cc2c(cc1NC(=O)CCc1ccccc1)OCO2,3.5%,17.9%,4.2%,24.0*,4.1,-47.7%
COCCn1c(C)cc(C(=O)CN2C(=O)NC3(CCCCCCC3)C2=O)c1C,20.7%,.,0.0%,52.1*,92.9*,-1.2%
Cc1cc(C)n2c(Br)c(CSc3nc4ccccc4o3)nc2n1,71.4%,12.3%,0.0%,40.9*,39.8,-25.4%
COc1ccc(Cn2cc(S(=O)(=O)c3ccc(C)cc3)c(=O)c3cc(F)ccc32)cc1,.,.,0.9%,.,.,.
COc1ccc(CC(=O)N2CC(=O)Nc3ccc(F)cc3C2c2ccccc2)cc1 (stereo not drawn),.,.,2.4%,.,.,.
Cc1ccc(-c2nc(CS(=O)(=O)CC(=O)NC3CC3)c(C)o2)cc1,14.6%,32.4%,31.6µM*,-8.1,-2.0,5.3%
O=C(NC1CCCCCC1)C1CCN(c2nc3ccccc3o2)CC1,?,0.1%,2.6%,-0.4,-1.6,-55.7%
Cc1cc(NC(=O)CSc2nnnn2-c2ccc(C)c(Cl)c2)no1,34.6%,-13.4%,-12.1%,1.1,-14.1,-4.8%
O=C(Nc1ccc2oc(-c3ccccc3F)nc2c1)c1ncn[nH]1,.,159.0%,-7.3%,52.1*,79.8*,3.4%
CCNc1nc(NCC)nc(N/N=C/c2ccc([N+](=O)[O-])o2)n1,.,4.15µM*,-29.5%,4.6,-2.5,4.2%
Cc1cc(N2CCC(C)CC2)nc2cccc(O)c12,.,11.7µM*,?,23.1,54.9,-16.8%
O=C(CCc1ccc(S(=O)(=O)N2CCOCC2)cc1)Nc1nc(COc2ccccc2)cs1,11.7µM*,.,-5.9%,0.9,-17.4,-1.0%
CCOc1ccccc1NC(=O)CCCNC(=O)Cn1cnc2sc(C)c(C)c2c1=O,9.9%,4.2%,-2.8%,-3.6,-3.8,-5.9%
Cc1cc(C)c(C)c(S(=O)(=O)N2CCN(c3ncnc4ccccc34)CC2)c1C,11.7µM*,?,-0.8%,.,.,.
